20 compounds from PubChem BioAssay (NCATS) can be followed below.

“And” between values parts separate entries of the source, which are not always exact repeats. Equal entries are not always repeated. The source made the active and inactive calls. The call rests on the fitted dose curve.
Potency means the concentration at half of the fitted maximal effect.

Catechol O-methyltransferase (Homo sapiens), sequence (P21964 whole entry, looked up): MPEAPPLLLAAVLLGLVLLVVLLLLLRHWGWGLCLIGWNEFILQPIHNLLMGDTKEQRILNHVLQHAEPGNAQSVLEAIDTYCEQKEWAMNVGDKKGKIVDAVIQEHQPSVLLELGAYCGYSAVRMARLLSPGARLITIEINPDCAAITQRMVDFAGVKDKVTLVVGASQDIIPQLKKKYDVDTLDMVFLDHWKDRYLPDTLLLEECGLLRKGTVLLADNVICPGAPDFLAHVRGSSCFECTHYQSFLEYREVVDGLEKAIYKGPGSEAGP

One experiment addresses Catechol O-methyltransferase (Homo sapiens) (UniProt P21964). The experiment is described as follows: Confirmatory Screen for Target Class Profiling of Small Molecule Inhibitors of Methyltransferases (AID 1745852). On activity change, negative = inhibition: on the % scale 0 is the no-effect control and ±100 the full control effect. As to conditions: MTase-Glo luminescence, SAH detection, recombinant enzyme; measured here: COMT max response; stronger effect = lower value.
In the case of `CC(C)(C=O)Cc1cc(C(C)(C)C)c(O)c(C(C)(C)C)c1`, the activity was 2.63%.

Regarding `Oc1ccc(C2CNCc3sccc32)cc1O` (stereo not given), the activity amounted to 133%.

As for `O=C(O)CC[C@@H](C(=O)O)N1C(=O)c2ccccc2C1=O`, the activity is -23.9%.

For the compound `O=C(c1cc(O)c(O)c([N+](=O)[O-])c1)c1ccccc1F`, the activity is -103%.

In the case of `O=Nc1ccc2oc(=O)ccc2c1`, the activity worked out at 0.573%.

Turning to `COc1cc(/C=C/C(=O)CC(=O)/C=C/c2ccc(O)c(OC)c2)ccc1O`, the activity is -53.7%.

With `CCOC(=O)N1CCN(/[N+]([O-])=N/Oc2ccc([N+](=O)[O-])cc2[N+](=O)[O-])CC1`, the activity is -99.7%.

Consider `Fc1ccc(C(OCCCc2cnc[nH]2)c2ccc(F)cc2)cc1`, for which the activity came out at 0.59%.

For `O=[N+]([O-])c1ccc(CNc2nc(NCc3cccc(C(F)(F)F)c3)nc3nc[nH]c23)cc1`, the activity was -6.92% and 9.66%.

As to `CCN(CC)CCCCNc1ncc2cc(-c3c(Cl)cccc3Cl)c(NC(=O)NC(C)(C)C)nc2n1`, the activity was -7.59% and -2.1%.

For `COC1=C(OC)C(=O)c2ccccc2C1=O`, the activity is -44.1%.

Consider `CC(C)(C)c1ccc(S(=O)(=O)/C=C/C#N)cc1`, for which the activity came to 0.864%.

Consider `COc1ccccc1CNCCCCCCNCCCCCCCCNCCCCCCNCc1ccccc1OC`, for which the activity stood at 5.14%.

With `COc1cc(OC)c(/C=C2/C(=O)Nc3ccccc32)c(OC)c1`, the activity was -23%.

`OCC1O[C@H]([S-])[C@H](O)[C@@H](O)[C@@H]1O.[Au+]` (stereo not given in full): the activity is -38.3%.

In the case of `Oc1ccccc1O`, the activity is 160%.

For `CN1CCc2cccc3c2C1Cc1ccc(O)c(O)c1-3` (stereo not given), the activity is 5.12%.

Take `O=C(O)CNC(=O)C(CS)Cc1ccccc1` (stereo not given): the activity was 9.44%.

Turning to `COc1ccc(/C=C2\COc3ccc(C)cc3C2=O)cc1O`, the activity stood at 3.43%.

On to `N.N.N.N.N.N.N.N.N.N.N.N.N.N.O.O.[Ru+4].[Ru+5].[Ru+5]`, for which the activity was -14.7%.

For a further experiment, the target named is Guanidinoacetate N-methyltransferase (Homo sapiens) (UniProt Q14353). The description is as above. As to conditions: MTase-Glo luminescence, SAH detection, recombinant enzyme; activity change, negative = inhibition: at 57.3 µM (top of the series).
For the compound `CC(C)(C=O)Cc1cc(C(C)(C)C)c(O)c(C(C)(C)C)c1`, the activity change, negative = inhibition was determined as 1.77%.

For `Oc1ccc(C2CNCc3sccc32)cc1O` (stereo not given), the activity change, negative = inhibition was determined as 1.13%.

For the compound `O=C(O)CC[C@@H](C(=O)O)N1C(=O)c2ccccc2C1=O`, the activity change, negative = inhibition is -2.85%.

For `O=C(c1cc(O)c(O)c([N+](=O)[O-])c1)c1ccccc1F`, the activity change, negative = inhibition was -5.06%.

Turning to `O=Nc1ccc2oc(=O)ccc2c1`, the activity change, negative = inhibition came out at 3.53%.

Consider `COc1cc(/C=C/C(=O)CC(=O)/C=C/c2ccc(O)c(OC)c2)ccc1O`, for which the activity change, negative = inhibition was -2.93%.

Take `CCOC(=O)N1CCN(/[N+]([O-])=N/Oc2ccc([N+](=O)[O-])cc2[N+](=O)[O-])CC1`: the activity change, negative = inhibition was -4.08%.

On to `Fc1ccc(C(OCCCc2cnc[nH]2)c2ccc(F)cc2)cc1`, for which the activity change, negative = inhibition was found to be 7.35%.

`O=[N+]([O-])c1ccc(CNc2nc(NCc3cccc(C(F)(F)F)c3)nc3nc[nH]c23)cc1`: the activity change, negative = inhibition was -3.71% and 5.72%.

In the case of `CCN(CC)CCCCNc1ncc2cc(-c3c(Cl)cccc3Cl)c(NC(=O)NC(C)(C)C)nc2n1`, the activity change, negative = inhibition was 0.993% and 9.36%.

In the case of `COC1=C(OC)C(=O)c2ccccc2C1=O`, the Potency is 19.3 µM (active).

As for `CC(C)(C)c1ccc(S(=O)(=O)/C=C/C#N)cc1`, the activity change, negative = inhibition is -1.56%.

Turning to `COc1ccccc1CNCCCCCCNCCCCCCCCNCCCCCCNCc1ccccc1OC`, the Potency is 0.153 µM (active).

For `COc1cc(OC)c(/C=C2/C(=O)Nc3ccccc32)c(OC)c1`, the Potency is 27.3 µM (active).

In the case of `OCC1O[C@H]([S-])[C@H](O)[C@@H](O)[C@@H]1O.[Au+]` (stereo not given in full), the Potency is 4.85 µM (active).

Consider `Oc1ccccc1O`, for which the activity change, negative = inhibition was -2.32%.

As for `CN1CCc2cccc3c2C1Cc1ccc(O)c(O)c1-3` (stereo not given), the activity change, negative = inhibition worked out at 3.98%.

Consider `O=C(O)CNC(=O)C(CS)Cc1ccccc1` (stereo not given), for which the activity change, negative = inhibition was found to be 4.59%.

In the case of `COc1ccc(/C=C2\COc3ccc(C)cc3C2=O)cc1O`, the activity change, negative = inhibition was -4.7%.

As for `N.N.N.N.N.N.N.N.N.N.N.N.N.N.O.O.[Ru+4].[Ru+5].[Ru+5]`, the Potency was 30.6 µM (active).
